# PubChem BioAssay (NCATS)
# Results filed as inconclusive are left out. Entries that show only a call come without a potency. Active and inactive are the calls of the source. Calls follow the shape of the dose curve; as a rule, active = well fitted curve in the direction sought with a large enough effect; inconclusive = small, poorly fitted or top-dose-only effect, or another doubt; inactive = no such curve, though single readings can be large; an effect the other way counts as inactive or inconclusive. Where a SMILES comes first, the peptide text is derived from it. [ ]: non-standard residue; d: D form. pGlu = O=C1CC[C@@H](C(=O)O)N1
# Legend:
# [1] = qHTS assay to identify small molecule inhibitors of chordoma cells - UCH-1 (AID 1259355); also: nearly all actives have a fitted effect of over 55% in size; as to potency: series mostly up to about 46 µM
# Method in brief: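 A 48hr growth-inhibition format: each drug tested at 15 concentrations together with added auranofin, camptothecin, doxorubicin, rubitecan and topotecan, with cell viability quantified as CellTiter-Glo luminescence.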
# [2] = qHTS assay to identify small molecule inhibitors of chordoma cells - UCH-2 (AID 1259356)
# [3] = P-glycoprotein substrates identified in KB-8-5-11 adenocarcinoma cell line, qHTS therapeutic library screen (AID 1346987); conditions: outcome: dose series up to 44.5 µM unless noted; also: nearly all actives have a fitted effect of over 65% in size
# Method in brief: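 Luminescence from CellTiter-Glo, read 5 min after addition, quantified survival of KB-8-5-11 (P-gp-overexpressing) cells exposed to compounds for 72 h. AC50 was derived from concentration-response curves.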
# Potency is read from the fitted curve at half-maximal effect.
SMILES,Potency [1],Potency [2],Potency [3]
CC(=O)Nc1ccc(OC(C)=O)cc1,inactive,inactive,inactive
Cc1ccc(C(C)(C)c2ccc(C)cc2)cc1,inactive,inactive,inactive
Cc1cccc(C)c1Nc1ncccc1C(=O)O,inactive,inactive,inactive
CC(O)[C@@H]1NC(=O)[C@H](Cc2ccccc2)NC(=O)[C@H](C(C)O)NC(=O)[C@H](CCCCN)NC(=O)[C@H](Cc2c[nH]c3ccccc23)NC(=O)[C@H](Cc2ccccc2)NC(=O)[C@H](Cc2ccccc2)NC(=O)[C@H](CC(N)=O)NC(=O)[C@H](CCCCN)NC(=O)[C@@H](NC(=O)CNC(=O)[C@H](C)N)CSSC[C@@H](C(=O)O)NC(=O)[C@H](CO)NC1=O (stereo partly drawn),inactive,inactive,inactive
CC1=CCC2CC1C2(C)C (stereo not drawn),inactive,inactive,inactive
C[C@H](O)CN(C)C,inactive,inactive,inactive
[O]=[Bi][O][Bi]=[O],inactive,inactive,inactive
NCC(O)CC(=O)O (stereo not drawn),inactive,inactive,inactive
CC(C)[C@@H](N)C(=O)O,inactive,inactive,inactive
CCOC(=O)c1cc(-c2ccccc2)nc2ccc(C)cc12,inactive,inactive,inactive
c1ccc(-n2cnnn2)cc1,inactive,inactive,inactive
CCCOC(=O)c1ccccc1O,inactive,inactive,inactive
OCC1(CO)COC(C(Cl)(Cl)Cl)OC1,inactive,inactive,inactive
CC[C@H](C)[C@H](NC(=O)[C@H](Cc1ccccc1)NC(=O)[C@H](C)NC(=O)[C@H](CC(=O)O)NC(=O)[C@H](CCCCN)NC(=O)[C@H](CO)NC(=O)[C@@H]1CCCN1C(=O)[C@@H]1CCC(=O)N1)C(=O)NCC(=O)N[C@@H](CC(C)C)C(=O)N[C@@H](CCSC)C(N)=O ([pGlu]PSKDAFIGLM-NH2),inactive,inactive,inactive
COc1ccc([C@@H]2CC(=O)c3c(O)cc(O[C@@H]4O[C@H](CO[C@@H]5O[C@@H](C)[C@H](O)[C@@H](O)[C@H]5O)[C@@H](O)[C@H](O)[C@H]4O)cc3O2)cc1O,inactive,inactive,inactive
CCCCCCOC(=O)c1cccnc1,inactive,inactive,inactive

SMILES,Potency [1],Potency [2],Potency [3]
O=c1[nH]c(=O)n([C@H]2C[C@H](O)[C@@H](CO)O2)cc1/C=C/Br,inactive,inactive,inactive
CC1(C)S[C@@H]2[C@H](N3C(=O)C(c4ccccc4)NC3(C)C)C(=O)N2[C@H]1C(=O)O (stereo partly drawn),inactive,inactive,inactive
O=C(OC1C[C@@H]2CC3C[C@H](C1)N2CC3=O)c1c[nH]c2ccccc12 (stereo partly drawn),inactive,inactive,inactive
CC[C@@H]1/C=C(\C)C[C@H](C)C[C@H](OC)[C@H]2O[C@@](O)(C(=O)C(=O)N3CCCC[C@H]3C(=O)O[C@H](/C(C)=C/[C@@H]3CC[C@@H](Cl)[C@H](OC)C3)[C@H](C)[C@@H](O)CC1=O)[C@H](C)C[C@@H]2OC,inactive,inactive,inactive
C=CCCCCCCCCC(=O)OC,inactive,inactive,inactive
NC(Cc1ccccc1)C(=O)O (stereo not drawn),inactive,inactive,inactive
NC(=O)OC[C@@H]1[C@H](NC(=O)/C(=N\OCC(=O)O)c2csc(N)n2)C(=O)N1S(=O)(=O)O,inactive,inactive,inactive
CC/C=C\C/C=C\C/C=C\CCCCCCCC(=O)O,inactive,inactive,inactive
O=C(O)c1cc(O)c2c(c1)[C@H]([C@H]1c3cc(C(=O)O)cc(O)c3C(=O)c3c(O[C@@H]4O[C@H](CO)[C@@H](O)[C@H](O)[C@H]4O)cccc31)c1cccc(O[C@@H]3O[C@H](CO)[C@@H](O)[C@H](O)[C@H]3O)c1C2=O,inactive,inactive,inactive
CO[C@H]1C[C@H](O[C@@H]2/C(C)=C/C[C@@H]3C[C@@H](C[C@]4(CC[C@H](C)[C@@H](C5CCCCC5)O4)O3)OC(=O)[C@@H]3C=C(C)/C(=N/O)[C@H]4OC/C(=C\C=C\[C@@H]2C)[C@]43O)O[C@@H](C)[C@@H]1O,inactive,inactive,inactive
CC(C)CCCC(C)NC(C)C (stereo not drawn),inactive,inactive,inactive
CCC(Oc1ccccc1)C(=O)N[C@@H]1C(=O)N2[C@@H]1SC(C)(C)[C@@H]2C(=O)O (stereo partly drawn),inactive,inactive,inactive
OC[C@H]1O[C@@H](O[C@H]2[C@H](O)[C@@H](O)[C@H](O)O[C@@H]2CO)[C@H](O)[C@@H](O)[C@@H]1O,inactive,inactive,inactive
CN=C1C=CC(=C(c2ccc(N(C)C)cc2)c2ccc(N(C)C)cc2)C=C1,15.8 µM (active),9.2 µM (active),20.6 µM (active)
O=C(O)CC/C=C\CC[C@@H]1[C@@H](N2CCCCC2)[C@@H](O)C[C@@H]1OCc1ccc(-c2ccccc2)cc1,inactive,inactive,inactive
